Measured values as given in PubChem BioAssay AID1159580 (chemical genetic matrix, 2015).
Where “and” joins values, the source holds several entries; their conditions need not be identical. Equal entries are not always repeated. About 2,000 (36%) of roughly 5,500 compounds were called active. Roughly 18% stayed inconclusive and do not appear here. No stated cut-off is given here; in the data, active means normalized growth mostly below about 0.91 (no sharp cut-off); inconclusive means no clear call, values can overlap the other calls; inactive means mostly above about 0.92. This is one part of the list.

Test: chemical genetic growth profiling, strain panel (AID 1159580);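 further: tested at 20 µM; growth read once vehicle control cultures reached saturation at 30 °C; 1 = growth at the plate median or of vehicle wells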
Conditions: S. cerevisiae deletion strains, growth OD

Measured: normalized growth

C=CC1=C(C(=O)O)N2C(=O)[C@@H](NC(=O)/C(=N/O)c3csc(N)n3)[C@H]2SC1
inactive: locus YAL013W, strain DEP1, stronger effect = lower value 1 | locus YAL021C, strain ccr4, stronger effect = lower value 1.01 | locus YAL026C, strain drs2, stronger effect = lower value 1.02 | locus YAL030W, strain snc1, stronger effect = lower value 1.01 | locus YBL061C, strain skt5, stronger effect = lower value 1.03 | locus YBR009C, strain hhf1, stronger effect = lower value 1 | locus YBR021W, strain FUR4, stronger effect = lower value 1.02 | locus YBR023C, strain chs3, stronger effect = lower value 1.02 | locus YBR171W, strain sec66, stronger effect = lower value 1.03 | locus YBR229C, strain ROT2, stronger effect = lower value 0.992 | locus YBR231C, strain swc5, stronger effect = lower value 1.01 | locus YBR279W, strain paf1, stronger effect = lower value 1.01 | locus YCL011C, strain gbp2, stronger effect = lower value 1.04 | locus YCL016C, strain dcc1, stronger effect = lower value 1.03 | locus YCL029C, strain bik1, stronger effect = lower value 0.987 | locus YCL061C, strain MRC1, stronger effect = lower value 1.04 | locus YCL069W, strain vba3, stronger effect = lower value 1.02 | locus YCR088W, strain abp1, stronger effect = lower value 1.02 | locus YDL005C, strain med2, stronger effect = lower value 1.02 | locus YDL035C, strain GPR1, stronger effect = lower value 1.03 | locus YDL040C, strain nat1, stronger effect = lower value 1.01 | locus YDL074C, strain BRE1, stronger effect = lower value 1.04 | locus YDL101C, strain DUN1, stronger effect = lower value 0.991 | locus YDL134C, strain PPH21, stronger effect = lower value 0.99 | locus YDL185W, strain tfp1, stronger effect = lower value 0.99 | locus YDL192W, strain arf1, stronger effect = lower value 0.986 | locus YDR001C, strain nth1, stronger effect = lower value 1.02 | locus YDR069C, strain doa4, stronger effect = lower value 1.04 | locus YDR101C, strain arx1, stronger effect = lower value 0.99 | locus YDR137W, strain rgp1, stronger effect = lower value 1.03 | locus YDR150W, strain NUM1, stronger effect = lower value 1.01 | locus YDR159W, strain sac3, stronger effect = lower value 1.02 | locus YDR162C, strain NBP2, stronger effect = lower value 1.03 | locus YDR195W, strain ref2 1 | locus YDR297W, strain sur2, stronger effect = lower value 1.03 | locus YDR318W, strain mcm21, stronger effect = lower value 1.01 | locus YDR334W, strain swr1, stronger effect = lower value 1.02 | locus YDR335W, strain msn5, stronger effect = lower value 1.02 | locus YDR388W, stronger effect = lower value 0.995 | locus YDR392W, strain spt3, stronger effect = lower value 1.01 | locus YDR502C, strain sam2, stronger effect = lower value 0.993 | locus YEL003W, strain gim4, stronger effect = lower value 1.01 | locus YEL037C, strain rad23, stronger effect = lower value 1.02 | locus YEL061C, strain CIN8 (second series), stronger effect = lower value 1.01 | locus YEL061C, strain CIN8, stronger effect = lower value 1.01 | locus YER015W, strain faa2, stronger effect = lower value 1.02 | locus YER016W, strain bim1, stronger effect = lower value 1.02 | locus YER110C, stronger effect = lower value 0.978 | locus YER111C, strain swi4, stronger effect = lower value 1.01 | locus YER155C, strain BEM2 (second series), stronger effect = lower value 1.06 | locus YER155C, strain BEM2, stronger effect = lower value 0.994 | locus YER167W, strain BCK2, stronger effect = lower value 1 | locus YFR010W, strain ubp6, stronger effect = lower value 1.03 | locus YGL078C, strain dbp3, stronger effect = lower value 0.989 | locus YGL086W, strain mad1, stronger effect = lower value 0.999 | locus YGL167C, strain pmr1, stronger effect = lower value 1.01 | locus YGL173C, strain kem1, stronger effect = lower value 1.04 | locus YGL227W, strain vid30, stronger effect = lower value 1.01 | locus YGL240W, strain doc1, stronger effect = lower value 1.01 | locus YGL248W, strain PDE1, stronger effect = lower value 0.989 | locus YGL253W, strain hxk2, stronger effect = lower value 1.01 | locus YGR078C, strain PAC10, stronger effect = lower value 1.07 | locus YGR135W, strain pre9, stronger effect = lower value 0.991 | locus YGR229C, strain SMI1, stronger effect = lower value 1.06 | locus YGR252W, strain gcn5, stronger effect = lower value 1 | locus YHR013C, strain ard1, stronger effect = lower value 1.08 | locus YHR027C, strain rpn1, stronger effect = lower value 1.02 | locus YHR030C, strain SLT2, stronger effect = lower value 1 and 0.986 | locus YHR079C, strain IRE1 (second series), stronger effect = lower value 0.989 | locus YHR079C, strain IRE1, stronger effect = lower value 0.975 | locus YHR094C, strain hxt1, stronger effect = lower value 0.991 | locus YHR129C, strain ARP1, stronger effect = lower value 0.995 | locus YHR142W, strain chs7, stronger effect = lower value 1.01 | locus YHR200W, strain rpn10, stronger effect = lower value 0.988 | locus YIL066C, strain RNR3, stronger effect = lower value 1.01 | locus YIL073C, strain SPO22, stronger effect = lower value 1.04 | locus YIL125W, strain kgd1, stronger effect = lower value 0.991 | locus YIR030C, strain dcg1, stronger effect = lower value 0.989 | locus YJL092W, strain hpr5, stronger effect = lower value 1.02 | locus YJL095W, strain BCK1 (second series), stronger effect = lower value 1.01 | locus YJL095W, strain BCK1, stronger effect = lower value 1.01 and 0.982 | locus YJL115W, strain asf1, stronger effect = lower value 1.05 | locus YJL129C, strain trk1, stronger effect = lower value 1.02 | locus YJL134W, strain LCB3, stronger effect = lower value 0.995 | locus YJL154C, strain vps35, stronger effect = lower value 1.02 | locus YJL164C, strain tpk1, stronger effect = lower value 1.04 | locus YJL166W, strain qcr8, stronger effect = lower value 1.04 | locus YJL168C, strain set2, stronger effect = lower value 0.986 | locus YJL187C, strain SWE1 (second series), stronger effect = lower value 0.997 | locus YJL187C, strain SWE1, stronger effect = lower value 1.03 | locus YJR043C, strain POL32, stronger effect = lower value 1.01
